Screening data (PubChem BioAssay)
Platelet DG rel – inhibitors of platelet dense granule secretion, primary screen, cell-based, MLPCN, human platelets. human platelet-rich plasma, SFLLRN dense granule ATP release, luminescence. inhibition, %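 (compounds screened at 7.5 µM in platelet-rich plasma)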. 300,000 tested, 0.22% active. AID 1663, 2009;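 active means mean replicate score, as percent of positive control, at or above 50; inconclusive means mean below 50 but at least one replicate at or above 50; inactive means mean and every replicate below 50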
dFosB activator – activators of delta FosB homodimer, primary screen, biochemical, fluorescence polarization, TAMRA-CDK5 oligo, single point | Protein FosB (Mus musculus), P13346 | purified delta FosB; percent of positive-control signal above neutral wells | activation, % at 25 µM | 340,000 tested, 0.99% active;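 active means mean activation above about 17%, with every replicate also reaching it, limit read from the data, passing the limit was not always enough; inconclusive means only one of the two conditions met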
Target sequence (P13346 whole entry, looked up): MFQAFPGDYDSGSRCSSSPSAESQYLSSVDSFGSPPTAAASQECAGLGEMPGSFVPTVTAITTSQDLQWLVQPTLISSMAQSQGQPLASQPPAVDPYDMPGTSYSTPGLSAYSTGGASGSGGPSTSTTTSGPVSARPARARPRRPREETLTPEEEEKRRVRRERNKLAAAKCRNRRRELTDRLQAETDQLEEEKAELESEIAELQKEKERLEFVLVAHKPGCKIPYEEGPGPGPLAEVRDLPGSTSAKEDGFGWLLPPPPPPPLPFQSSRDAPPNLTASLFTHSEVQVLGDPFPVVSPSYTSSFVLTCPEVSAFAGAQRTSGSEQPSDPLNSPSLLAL
HSF-1 act – HSF-1 activators, primary screen, NIH3T3-HGL cells, MG132 stress, luminescence, single point; NIH3T3-HGL HSF-1 luciferase reporter, 8 h; 100% = twice DMSO control signal; activation, % at 9 µM; 300,000 tested, 1.7% active; AID 504408, 2011;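 active means mean replicate activation of at least 50% with a set share of replicates each reaching 50%; inconclusive means only one of those two conditions met; inactive means mean below 50% and too few replicates reaching it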;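 further: 0% = median of the neutral control wells and 100% = twice that signal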
HSP90 refold inh – HSP90 inhibitors, primary screen, cell lysate, luminescence; Heat shock protein HSP 90 (rabbit reticulocyte lysate; luciferase refolding); Rabbit reticulocyte lysate, luciferase refolding luminescence, 3 h; inhibition, % at 5.6 µM; 290,000 tested, 0.91% active; AID 1789, 2009;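 active means inhibition above the screen-wide mean plus 3 SD, computed separately per campaign, cut at about 16% in these data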;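 further: 0% = DMSO wells and 100% = 60 µM geldanamycin wells; inhibitors lower the luminescence because luciferase stays unfolded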
MPTP inh – mitochondrial permeability transition pore inhibitors, primary screen, biochemical, isolated mouse mitochondria, absorbance | Ca2+ swelling absorbance, 30 min | inhibition, % at 10 µM | 360,000 tested, 1.4% active;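 active means inhibition of 50% or more, scaled per plate between neutral and stimulator controls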;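 further: 0% = DMSO wells given calcium and 100% = 1 mM EGTA wells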
HSF1 inh – HSF1 inhibitors in luciferase reporter cells, primary screen, cell-based, NIH3T3, luminescence | NIH3T3-HGL HSE-luciferase, MG132-induced, luminescence 8 h; stronger effect = lower value | activity change, negative = inhibition, % at 7.5 µM (by protocol) | 300,000 tested, 0.77% active | AID 2098, 2009;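 active means more than half of replicate wells show activity change below -50%, luminescence cut by over half; inconclusive means some wells, but at most half, below -50%; inactive means no replicate well below -50%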;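 further: luciferase reports HSF-1 transcriptional activity via heat shock element; 0% = median of DMSO wells and -100% = zero luminescence signal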
HSP90 confirm – HSP90 inhibitors, confirmation, cell lysate, luminescence. shares compounds with HSP90 refold inh. rabbit reticulocyte lysate, luciferase refolding luminescence, 3 h. inhibition, % at 5.9 µM. 2,300 tested, 64% active; in the data active means inhibition above about 18%;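 further: 0% = vehicle wells and 100% = reference inhibitor wells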
FLuc counter – firefly luciferase inhibitors, HSP90 counter-screen, confirmation, artefact control for HSP90 inhibitor project, biochemical, luminescence, triplicate; shares compounds with HSP90 refold inh; purified native firefly luciferase; inhibition, % at 5.9 µM; 2,300 tested, 48% active;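 active means inhibition above the mean inhibition of all tested sample wells plus 3 SD, cut at about 10% in these data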;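 further: 0% = DMSO with luciferase and 100% = wells lacking luciferase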
Active calls of the source: *; ? = inconclusive; . = no result shown. Sampled rows, rich in hits. Any-hit rate of the full collection: about 4.9%.

SMILES	Platelet DG rel	dFosB activator	HSF-1 act	HSP90 refold inh	MPTP inh	HSF1 inh	HSP90 confirm	FLuc counter
COc1ccc(NC(=O)OC(CN2CCCCC2)C(F)(F)F)cc1 (configuration not stated)	0	-1	5	18*	-2	-3	-4	-10
CCNC(=S)N/N=C/c1ccccc1[N+](=O)[O-]	0	-3	-3	20*	0	5	0	-3
COc1ccccc1-c1cnc(C(O)c2cccc(C)c2C)[nH]1 (configuration not stated)	.	.	.	.	1	.	.	.
COc1ccc(C(=O)c2c[nH]c(C(=O)NCC3CCCO3)c2)cc1 (configuration not stated)	0	-12	6	-2	-3	-5	.	.
COC(=O)c1ccc(-n2c(C)cc(-c3csc(NC(=O)c4ccc(S(=O)(=O)N(C)C)cc4)n3)c2C)cc1	13	-10	-27	25*	0	-13	24*	-9
CSc1nc2ccc(NC(=O)c3ccccn3)cc2s1	-6	-8	17	41*	1	15	62*	57*
Cc1csc(SCc2nnc(-c3ccccc3Br)o2)n1	-6	-9	33	4	0	23	.	.
Cc1ccc(NC(=O)c2cnn(-c3ccccc3)c2C)cc1C	9	-12	-9	44*	0	-8	64*	59*
Cc1ccn2cc(-c3ccc(Br)cc3)nc2c1	32	-8	11	40*	2	-5	60*	62*
CC1=NN(c2ccc(C(=O)O)cc2)C(=O)/C1=C\c1ccc(OC(=O)c2cccs2)cc1	8	-6	5	26*	-1	-4	5	17*
COc1ccc(-c2cc(=O)[nH][nH]2)cc1OC	-2	-6	30	34*	-1	18	1	-1
COCCNc1c(-c2cc3ccc(C)c(C)c3[nH]c2=O)nc2ccccn12	-3	-5	43	21*	0	23	-7	-15
O=C(Nc1ccc2c(c1)nc1n2CCSC1)c1ccco1	7	4	30	35*	-1	7	45*	20*
Cc1cc(C)c2nc3s/c(=C/c4ccccc4)c(=O)n3c2c1	.	.	.	2	.	.	.	.
C/C(=N\Nc1ccc(Cl)c(C(=O)O)c1)c1cccc([N+](=O)[O-])c1	1	-9	6	18*	1	1	2	-14
Cc1cc(Cl)ccc1OCC(=O)N(Cc1cccs1)C1CCS(=O)(=O)C1 (configuration not stated)	0	-11	41	23*	0	16	2	-4
CCc1ccc(OCc2ccc(C(=O)O)o2)cc1	-8	1	-15	96*	1	-8	94*	68*
COc1ccc2oc(C(=O)Nc3ccccn3)c(C)c2c1	13	-31	33	25*	1	14	46*	34*
O=C(CSc1ccc([N+](=O)[O-])cn1)Nc1cc(C(F)(F)F)ccc1N1CCOCC1	-12	-9	32	1	0	27	.	.
CCOc1ccc2nc(NC(=O)Cn3[nH]c(=O)c4ccccc4c3=O)sc2c1	3	2	11	11	2	10	.	.
COc1cc(NCCCCCCCN)c2ncccc2c1	-3	1	6	80*	-5	10	7	-2
CC(C)(C)c1ccc(C(=O)Nc2cnccn2)cc1	7	-6	27	18*	-1	3	50*	37*
CCN(CC)c1ccc(NC(=O)COC(=O)COc2ccccc2[N+](=O)[O-])cc1	13	-4	-15	4	0	-6	.	.
COCCNC(=O)C1(C)CCCN(C(=O)c2ccc3c(c2)CCO3)C1 (configuration not stated)	.	.	.	.	0	.	.	.
COC(=O)c1sccc1N/N=C/c1cccc(OC)c1O	32	-6	-21	1	1	-10	.	.
SMILES	Platelet DG rel	dFosB activator	HSF-1 act	HSP90 refold inh	MPTP inh	HSF1 inh	HSP90 confirm	FLuc counter
CCCc1c(C(=O)N/N=C/c2sccc2C)nnn1-c1nonc1N	10	3	-5	0	0	1	.	.
Cc1nn(CCC(=O)NNC(=S)Nc2ccc(Cl)cc2)c(C)c1[N+](=O)[O-]	3	-9	-5	3	23	-3	.	.
COCCCNC(=O)c1cccn2c(=O)c3cc4ccccc4cc3nc12	-1	-44	.	17*	-2	.	26*	18*
Cc1ccc(Nc2ccc(C(=O)O)cc2N)cc1	-3	.	47	20*	.	44	4	-20
Cc1oc(-c2ccc(-c3ccccc3)cc2)nc1CN1CCN(CC(=O)N(C)C)CC1	14	-14	-18	67*	-6	2	79*	18*
COC(=O)[C@@H](c1ccccc1)N(C)S(=O)(=O)c1cccc(S(=O)(=O)N(C)[C@@H](C(=O)OC)c2ccccc2)c1	-1	-9	16	22*	2	1	12	-8
Cc1ccc(C2=NCN(c3ccc(C(=O)O)cc3)C(=S)N2)cc1	-1	.	26	22*	.	15	18*	-5
O=C(Cn1ccc(C(F)(F)F)n1)N/N=C/c1cccs1	-3	-2	2	-5	1	-6	.	.
Cc1nn(CC(=O)N2CCc3ccccc3C2)c(C)c1Cl	2	-6	-30	-3	0	-5	.	.
Cc1ccc(N2C(=O)C3CC(c4ccccc4)=C4C5C=CC(C6C(=O)N(c7ccc(C)cc7)C(=O)C56)C4C3C2=O)cc1 (configuration not stated)	-14	-13	12	0	-2	6	.	.
Cc1cnc(NC(=O)COc2ccc3c(c2)CCC3)s1	-7	8	46	18*	0	26	32*	23*
CN1C(=S)SC(C)(C)C1N(O)C(=O)Nc1ccc(Cl)cc1 (configuration not stated)	-1	-5	2	2	1	6	.	.
O=c1[nH]cnc2c1ncn2C1OC(CO)CC1F (configuration not stated)	.	.	.	.	-2	.	.	.
CCOC(=O)Cc1csc2nc(-c3ccccc3)nn12	-3	-6	4	3	1	-1	.	.
Cc1cc(Br)cn2c(Cc3cccc(F)c3)c(-c3ccc(C#N)cc3)nc12	.	.	.	.	0	.	.	.
CCCCc1nc2sc3c(=O)n(N)cnc3c2c2c1CCC2	3	-10	16	10	2	9	.	.
CC(C)c1ccc(NC2CCCN(C(=O)C3=NN(C)C(=O)CC3)C2)cc1 (configuration not stated)	6	-3	1	-4	0	2	.	.
